{"source": "PubChem BioAssay", "key": {"[1]": {"test": "liver-stage malaria parasite growth inhibition, primary screen, cell-based, HepG2, luciferase luminescence, HepG2 viability (AID 624349; in the data active = parasite load remaining mostly below about 12%, no sharp cut-off; inactive = mostly above about 10%;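 as to all read-outs here: 100% = mean of DMSO negative control wells on the same plate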)", "conditions": "P. berghei liver stage in HepG2, luciferase luminescence, concentration not given here; parasite load remaining: stronger effect = lower value; viability: measured here: HepG2 viability without parasites"}, "[2]": {"test": "stimulators of nuclear beta-catenin in C2C12, primary screen, imaging, WNT3A-conditioned medium, mouse C2C12, NPC library (AID 1117326; in the data active = nuclear beta-catenin stimulation mostly above about 4.2%, no sharp cut-off; inactive = mostly below about 10%)", "conditions": "stronger effect = higher value"}, "[3]": {"test": "stimulators of insulin release from INS-1E, primary screen, cell-based, 5 mM glucose, NPC library (AID 1117329;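 active = compound raises insulin release from rat beta cells at 5 mM glucose, no numeric limit stated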)", "conditions": "rat INS-1E insulin secretion, at 10 µM, stronger effect = higher value"}, "[4]": {"test": "growth inhibition of GSK3B-pretreated HCT116 cells – cell-based, CellTiter-Glo, 0.2 to 20 µM (AID 1117336;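 active = compounds lowering colon cancer cell viability after pretreatment blocking the GSK3B kinase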)", "conditions": "HCT116 viability after GSK3B inhibitor, at 20 µM, stronger effect = higher value"}, "[5]": {"test": "inhibition of endothelial tube formation, primary screen, imaging, VEGF stimulated, CD31 staining, tube area, NPC library (AID 1117340;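 active = compound that reduces growth-factor-driven endothelial tube area in a mixed cell culture, no cutoff stated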)", "conditions": "VEGF-stimulated ADSC/ECFC co-culture, at 10 µM, stronger effect = higher value"}, "[6]": {"test": "glucagon-like peptide 1 release enhancers, primary assay, NCI-H716 cell line, NPC library (AID 1117341;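 active = compound raises GLP1 secretion from the human gut endocrine cells, with no numeric limit stated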)", "conditions": "NCI-H716 cells, at 10 µM, stronger effect = higher value"}, "[7]": {"test": "HCT116 colon cancer cell growth inhibition, primary screen, CellTiter-Glo luminescence, NPC library (AID 1117342;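 active = compounds that lower survival of HCT116 colon cancer cells in the luminescence readout, no numeric limit stated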)", "conditions": "at 20 µM (top of the series)"}, "[8]": {"test": "CellTiter-Glo luminescent readout of SW480 viability loss, NPC library primary (AID 1117343;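 active = compounds that lower viability of the colon cancer cells in the luminescence readout, with no numeric limit stated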)", "conditions": "CellTiter-Glo luminescence; at 20 µM (top of the series) unless noted"}, "[9]": {"test": "decreased DLD-1 cellular survival, CellTiter-Glo luminescent readout, NPC compound collection, primary HTS (AID 1117346;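 active = compounds that lower survival of DLD-1 colon cancer cells in the luminescence readout, no cutoff given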)", "conditions": "DLD-1 viability, CellTiter-Glo luminescence; at 20 µM (top of the series)"}, "[10]": {"test": "differential killing of epithelial or mesenchymal cells, primary screen, imaging, PC-3E GFP, TEM4-18 mCherry, co-culture (AID 1345086;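 active = compounds killing one labelled cell type while sparing the other, by normalised counts and ratio limits, not self-fluorescent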;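 as to all read-outs here: cells exposed to compound for 72 h before imaging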;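 as to red/green cell ratio (normalised): normalised mesenchymal count divided by normalised epithelial count so high means epithelial killing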)", "conditions": "imaging cell counts, at 1 µM; for red/green cell ratio (normalised): actives lie on both sides, counts scaled to control wells, 1 = unselective"}, "[11]": {"test": "sensitizers of A549 cells to miR-34 induction, primary screen, imaging, A549 dox-inducible miR-34, nuclei and caspase counts (AID 1347080)", "conditions": "A549 miR-34 inducible, Hoechst nuclei count, 48 h"}, "[12]": {"test": "survival rescue of mitochondrial mutant cells in low glucose, primary screen, MELAS cybrids, Rieske KO mouse fibroblasts, CellTiter-Glo (AID 1508586;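 active = mean z-score across replicates of 1.96 or higher in either the MELAS or the Rieske mutant cell line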;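 also: z relative to plate mean and SD of compound and empty wells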)"}, "[13]": {"target": "NAD(+) hydrolase SARM1 (Homo sapiens) (UniProt Q6SZW1)", "sequence (Q6SZW1 whole entry, looked up)": "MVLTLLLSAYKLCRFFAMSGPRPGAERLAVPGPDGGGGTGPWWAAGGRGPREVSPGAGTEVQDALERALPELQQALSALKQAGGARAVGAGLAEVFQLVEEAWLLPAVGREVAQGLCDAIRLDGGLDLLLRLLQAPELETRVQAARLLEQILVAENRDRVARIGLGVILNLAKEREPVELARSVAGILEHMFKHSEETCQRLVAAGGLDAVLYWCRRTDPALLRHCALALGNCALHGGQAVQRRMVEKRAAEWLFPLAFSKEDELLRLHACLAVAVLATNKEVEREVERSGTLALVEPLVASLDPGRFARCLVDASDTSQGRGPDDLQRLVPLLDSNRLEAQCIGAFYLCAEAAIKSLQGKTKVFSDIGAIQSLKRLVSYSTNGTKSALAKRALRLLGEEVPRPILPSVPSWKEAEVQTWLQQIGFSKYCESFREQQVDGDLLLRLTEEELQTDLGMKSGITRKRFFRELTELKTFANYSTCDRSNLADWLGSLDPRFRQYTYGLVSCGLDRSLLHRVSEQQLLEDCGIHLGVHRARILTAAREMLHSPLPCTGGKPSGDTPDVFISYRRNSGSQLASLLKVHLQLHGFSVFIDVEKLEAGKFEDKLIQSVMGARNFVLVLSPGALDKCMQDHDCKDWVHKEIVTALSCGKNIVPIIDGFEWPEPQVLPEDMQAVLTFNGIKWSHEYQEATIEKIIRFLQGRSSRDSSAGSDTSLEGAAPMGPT", "test": "SARM1 TIR NADase inhibitors, cell lysate, NAD-Glo luminescence (AID 1508614;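 active = compound whose remaining NAD level is above about 45 nM, limit read from the data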)", "conditions": "SAM-TIR HEK293T lysate NADase, at 1 µM, stronger effect = higher value"}, "[14]": {"test": "hESC survival regulators, cell-based (AID 493140; call rule not given here;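 also: cells exposed to compounds for four days before counting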)", "conditions": "human embryonic stem cell survival screen; stronger effect = higher value"}, "[15]": {"conditions": "measured here: epithelial PC-3E GFP cell survival"}, "[16]": {"conditions": "measured here: mesenchymal TEM4-18 mCherry cell survival"}, "[17]": {"conditions": "stronger effect = lower value, cell number ratio, induced over uninduced"}, "[18]": {"conditions": "measured here: relative caspase fold change +Dox/-Dox"}, "[19]": {"conditions": "measured here: total cells with miR-34 induction, stronger effect = lower value"}, "[20]": {"conditions": "measured here: total cells without miR-34 induction"}, "[21]": {"conditions": "MELAS cybrid survival, CellTiter-Glo 48 h, stronger effect = higher value"}, "[22]": {"conditions": "Rieske KO mouse fibroblast survival, CellTiter-Glo 72 h"}}, "note": "Values joined by “and” are separate entries in the source; they are usually repeats but may differ in a detail not shown here. Equal entries are not always repeated. Active and inactive are the calls of the source.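 The calls were made as follows, unless noted: active = compounds whose cell count with miR-34 switched on is under 0.7 times the count with it off; inactive = the rest.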", "data": [{"compound": "COc1ccc2[nH]c(S(=O)Cc3ncc(C)c(OC)c3C)nc2n1", "note": "(configuration not stated)", "values": [{"measurement": "parasite load remaining", "setting": "[1]", "result": "0.57% (active)"}, {"measurement": "viability", "setting": "[1]", "result": 93, "unit": "%"}, {"measurement": "nuclear beta-catenin stimulation", "setting": "[2]; at 10 µM", "result": "5.2% (inactive)"}, {"measurement": "nuclear beta-catenin stimulation", "setting": "[2]; stimulation, at 2 µM", "result": -0.9, "unit": "%"}, {"measurement": "insulin secretion stimulation", "setting": "[3]", "result": "4.2% (inactive)"}, {"measurement": "viability decrease", "setting": "[4]", "result": "16.5% (inactive)"}, {"measurement": "tube area decrease", "setting": "[5]", "result": "14.1% (inactive)"}, {"measurement": "GLP1 secretion stimulation", "setting": "[6]", "result": "4.6% (inactive)"}, {"measurement": "inhibition of viability", "setting": "[7]", "result": "4.9% (inactive)"}, {"measurement": "viability decrease (inhibition)", "setting": "[8]", "result": "-1.6% (inactive)"}, {"measurement": "viability decrease (inhibition)", "setting": "[9]", "result": "4.3% (inactive)"}, {"measurement": "red/green cell ratio (normalised)", "setting": "[10]", "result": "1.06 (inactive)"}, {"measurement": "normalised cell number", "setting": "[10]; [15]", "result": 1.01}, {"measurement": "normalised cell number", "setting": "[10]; [16]", "result": 1.07}, {"measurement": "fold change", "setting": "[11]; [17]", "result": "0.835 (inactive)"}, {"measurement": "fold change", "setting": "[11]; [18]", "result": 1.32}, {"measurement": "cell count", "setting": "[11]; [19]", "result": 8340}, {"measurement": "cell count", "setting": "[11]; [20]", "result": 9990}, {"measurement": "z-score", "setting": "[12]; [21]", "result": "1.95 (inactive) and 1.02"}, {"measurement": "z-score", "setting": "[12]; [22]", "result": "0.213 and 2.3"}, {"measurement": "remaining NAD", "setting": "[13]", "result": "77 nM (active)"}]}, {"compound": "CCN(C)C(=O)Oc1cccc([C@H](C)N(C)C)c1", "values": [{"measurement": "parasite load remaining", "setting": "[1]", "result": "32.3% (inactive)"}, {"measurement": "viability", "setting": "[1]", "result": 99, "unit": "%"}, {"measurement": "nuclear beta-catenin stimulation", "setting": "[2]; at 10 µM", "result": "-0.2% (inactive)"}, {"measurement": "nuclear beta-catenin stimulation", "setting": "[2]; stimulation, at 2 µM", "result": 0.4, "unit": "%"}, {"measurement": "insulin secretion stimulation", "setting": "[3]", "result": "6.4% (inactive)"}, {"measurement": "viability decrease", "setting": "[4]", "result": "5.7% (inactive)"}, {"measurement": "tube area decrease", "setting": "[5]", "result": "-0.5% (inactive)"}, {"measurement": "GLP1 secretion stimulation", "setting": "[6]", "result": "2.5% (inactive)"}, {"measurement": "inhibition of viability", "setting": "[7]", "result": "25.9% (inactive)"}, {"measurement": "viability decrease (inhibition)", "setting": "[8]", "result": "17.2% (inactive)"}, {"measurement": "viability decrease (inhibition)", "setting": "[9]", "result": "0.2% (inactive)"}, {"measurement": "red/green cell ratio (normalised)", "setting": "[10]", "result": "1.13 (inactive)"}, {"measurement": "normalised cell number", "setting": "[10]; [15]", "result": 1.24}, {"measurement": "normalised cell number", "setting": "[10]; [16]", "result": 1.4}, {"measurement": "fold change", "setting": "[11]; [17]", "result": "0.884 (inactive)"}, {"measurement": "fold change", "setting": "[11]; [18]", "result": 1.13}, {"measurement": "cell count", "setting": "[11]; [19]", "result": 10100}, {"measurement": "cell count", "setting": "[11]; [20]", "result": 11400}, {"measurement": "z-score", "setting": "[12]; [21]", "result": "-0.629 (inactive) and -0.546 (inactive)"}, {"measurement": "z-score", "setting": "[12]; [22]", "result": "-0.737 and -0.15"}]}, {"compound": "O=C1Cc2cc(CCN3CCN(c4nsc5ccccc45)CC3)c(Cl)cc2N1", "values": [{"measurement": "nuclear beta-catenin stimulation", "setting": "[2]; at 10 µM", "result": "0.7% (inactive)"}, {"measurement": "nuclear beta-catenin stimulation", "setting": "[2]; stimulation, at 2 µM", "result": 0.6, "unit": "%"}, {"measurement": "insulin secretion stimulation", "setting": "[3]", "result": "0.65% (inactive)"}, {"measurement": "viability decrease", "setting": "[4]", "result": "117% (active)"}, {"measurement": "tube area decrease", "setting": "[5]", "result": "22.4% (inactive)"}, {"measurement": "GLP1 secretion stimulation", "setting": "[6]", "result": "2.9% (inactive)"}, {"measurement": "inhibition of viability", "setting": "[7]", "result": "124% (active)"}, {"measurement": "viability decrease (inhibition)", "setting": "[8]", "result": "91.1% (active)"}, {"measurement": "viability decrease (inhibition)", "setting": "[9]", "result": "101% (active)"}, {"measurement": "red/green cell ratio (normalised)", "setting": "[10]", "result": "0.94 (inactive)"}, {"measurement": "normalised cell number", "setting": "[10]; [15]", "result": 1.17}, {"measurement": "normalised cell number", "setting": "[10]; [16]", "result": 1.1}, {"measurement": "fold change", "setting": "[11]; [17]", "result": "0.799 (inactive) and 0.929 (inactive) and 0.946 (inactive)"}, {"measurement": "fold change", "setting": "[11]; [18]", "result": "1.72 and 0.693 and 2.86"}, {"measurement": "cell count", "setting": "[11]; [19]", "result": "4490 and 6730 and 8460"}, {"measurement": "cell count", "setting": "[11]; [20]", "result": "5620 and 7240 and 8940"}, {"measurement": "z-score", "setting": "[12]; [21]", "result": "-0.541 (inactive) and 0.954 (inactive)"}, {"measurement": "z-score", "setting": "[12]; [22]", "result": "1.41 and -0.174"}, {"measurement": "remaining NAD", "setting": "[13]", "result": "10 nM (inactive)"}]}, {"compound": "CC(=O)Oc1cc(C(C)C)c(OCCN(C)C)cc1C", "values": [{"measurement": "survival", "setting": "[14]", "result": "24.8 (inactive)"}, {"measurement": "parasite load remaining", "setting": "[1]", "result": "26.2% (inactive) and 99.2% (inactive)"}, {"measurement": "viability", "setting": "[1]", "result": "48.6% and 93%"}, {"measurement": "nuclear beta-catenin stimulation", "setting": "[2]; at 10 µM", "result": "-2.5% (inactive)"}, {"measurement": "nuclear beta-catenin stimulation", "setting": "[2]; stimulation, at 2 µM", "result": -1, "unit": "%"}, {"measurement": "insulin secretion stimulation", "setting": "[3]", "result": "5.5% (inactive)"}, {"measurement": "viability decrease", "setting": "[4]", "result": "19.7% (inactive)"}, {"measurement": "tube area decrease", "setting": "[5]", "result": "-2.1% (inactive)"}, {"measurement": "GLP1 secretion stimulation", "setting": "[6]", "result": "2.8% (inactive)"}, {"measurement": "inhibition of viability", "setting": "[7]", "result": "2.17% (inactive)"}, {"measurement": "viability decrease (inhibition)", "setting": "[8]", "result": "20.7% (inactive)"}, {"measurement": "viability decrease (inhibition)", "setting": "[9]", "result": "-14.3% (inactive)"}, {"measurement": "red/green cell ratio (normalised)", "setting": "[10]", "result": "1.11 (inactive)"}, {"measurement": "normalised cell number", "setting": "[10]; [15]", "result": 0.81}, {"measurement": "normalised cell number", "setting": "[10]; [16]", "result": 0.9}, {"measurement": "fold change", "setting": "[11]; [17]", "result": "1.09 (inactive) and 0.875 (inactive)"}, {"measurement": "fold change", "setting": "[11]; [18]", "result": "0.909 and 1.24"}, {"measurement": "cell count", "setting": "[11]; [19]", "result": "11300 and 8650"}, {"measurement": "cell count", "setting": "[11]; [20]", "result": "10400 and 9890"}, {"measurement": "z-score", "setting": "[12]; [21]", "result": "0.238 (inactive)"}, {"measurement": "z-score", "setting": "[12]; [22]", "result": -0.428}, {"measurement": "remaining NAD", "setting": "[13]", "result": "10 nM (inactive)"}]}]}
